An excerpt weighted towards active compounds, which were near 7.3% of everything screened.
FMDV inh: High Throughput Screening for Foot and Mouth Disease Virus Antivirals | FMDV antiviral cell-based qHTS | AID 1159524, 2015 | 410,000 tested, 1.2% active | Potency, µM (doses to about 57.9 µM), most hits filed as inhibitors; calls by dose curve; tested in HEK293T cells; further: read-out not given here; nearly all actives have a fitted effect of over 45% in size
HCV inhibitor: qHTS Assay for Inhibitors of Hepatitis C Virus (HCV); Huh7.5.1 HCVcc-Cre infection, luciferase reporter, 44 h; Potency, µM (doses to about 41.8 µM), most hits filed as inhibitors; 340,000 tested, 3.4% active; active means well fitted inhibition curve with a large enough effect; inconclusive means small, poorly fitted or top-dose-only effect, or another doubt; inactive means no such curve, though single readings can be large or run the other way
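Cells seeded at 1,000/well and cultured 4 h, then compounds added followed by HCVcc-Cre virus (~0.5 moi). After 44 h further culture, luciferase substrate was added, plates held 15 min at room temperature, and luminescence read for 15 sec.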
Vaccinia Venus: qHTS for Stage-Specific Inhibitors of Vaccinia Orthopoxvirus: Venus Reporter Primary qHTS; 330,000 tested, 0.46% active; Vaccinia virus Venus reporter expression, fluorescence; Potency, µM (doses to about 36.5 µM), actives largely listed as inhibitors; calls by dose curve; tested in A549 cells; further: nearly all actives have a fitted effect of over 30% in size
HCMV inh: qHTS Assay for inhibitors of the human cytomegalovirus (HCMV) | HFF cells, HCMV-luciferase reporter, 72 h; hits give low values | 410,000 tested, 4.5% active | activity change, negative = inhibition, % at 57.5 µM | AID 1259415, 2018; in the data active means activity change below about -60%; inconclusive means no clear call, values can overlap the other calls; inactive means above about -39%
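Compounds were evaluated in HFFs infected with an HCMV luciferase reporter virus (MOI 1 PFU/cell). Luciferase in lysates collected 72 h post infection served as the replication measure.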
VACV mCherry inh: qHTS for Stage-Specific Inhibitors of Vaccinia Orthopoxvirus: mCherry Reporter Primary qHTS; 310,000 tested, 0.63% active; Vaccinia virus mCherry reporter infection, fluorescence; Potency, µM (top dose mostly 36.5 µM), hits mostly inhibitors; calls by dose curve; tested in A549 cells; further: nearly all actives have a fitted effect of over 35% in size
Of the large screens only hits and unclear results are named; the others gave an inactive call.

O=C(CSc1nnc(COc2cccc3cccnc23)o1)N1CCc2ccccc21	HCV inhibitor 2.2µM (no result: FMDV inh)
COc1ccccc1CCn1cnc(-c2ccccc2F)c1CC(C)C	HCMV inh -83 (no result: FMDV inh, HCV inhibitor, Vaccinia Venus, VACV mCherry inh)
Cc1nc(-c2ccc(C)c(N3CCN(C(=O)Nc4cccc(Cl)c4C)CC3)c2)no1	FMDV inh inconclusive, Vaccinia Venus inconclusive, HCMV inh -88 (no result: HCV inhibitor)
COc1ccccc1-n1cc(-c2ccccc2)c2c(=S)nc[nH]c21	HCMV inh -68.7 (no result: Vaccinia Venus, VACV mCherry inh)
Cc1cccc(N2CC(O)(c3cccs3)[N+]3=C2CCCC3)c1C (configuration not stated)	HCMV inh inconclusive
Cc1nc2c(ccc3nc(NC(=O)C(c4ccccc4)c4ccccc4)sc32)s1	FMDV inh 13µM, HCV inhibitor 10µM, Vaccinia Venus inconclusive, VACV mCherry inh inconclusive
Cc1ccc(N2C(=O)c3ccccc3C2=O)cc1	HCMV inh inconclusive
COc1ccc(COc2cc(-c3cccc(OC)c3)nc3ccc(NC(=O)c4ccccc4)cc23)cc1	FMDV inh inconclusive, HCV inhibitor inconclusive
COc1cc(NC(=O)c2cc3ccccc3cc2O)c(OC)cc1Cl	FMDV inh 12.6µM, HCV inhibitor 10µM, HCMV inh -100.6 (no result: Vaccinia Venus, VACV mCherry inh)
CCOc1cc(Br)c(C=O)cc1OCC	HCMV inh -92
Cc1ccc(C(=O)N/C(=C/c2ccc(-c3ccc(Br)cc3)o2)C(=O)NC2CCS(=O)(=O)C2)cc1 (configuration not stated)	HCV inhibitor inconclusive
Nc1nc(NCc2ccc(F)cc2)c2[nH]cnc2n1	none (no result: FMDV inh, HCV inhibitor, HCMV inh)
O=C(Nc1nc(-c2ccccc2)cs1)c1ccccc1NS(=O)(=O)c1ccc(F)cc1	FMDV inh inconclusive, HCV inhibitor inconclusive, Vaccinia Venus inconclusive, HCMV inh -100, VACV mCherry inh inconclusive
S=C(NCCc1ccccc1)Nc1ccc(Cl)cc1Cl	none
Cc1cc(S(=O)(=O)c2ccc([N+](=O)[O-])cn2)ccc1Br	FMDV inh 8.91µM, HCV inhibitor inconclusive, HCMV inh -98.1
CCOC(=O)C(C#N)c1ccccn1 (configuration not stated)	none
COc1ccc(S(=O)(=O)N2CCOC2CNC(=O)C(=O)NCCc2ccccc2OC)cc1 (configuration not stated)	HCV inhibitor inconclusive
Cc1cc(NCc2ccccc2)nc2ccccc12	HCV inhibitor inconclusive (no result: VACV mCherry inh)
CCOC(=O)N1CCN(Cc2ccc(O)c3ncccc23)CC1	HCV inhibitor 4.5µM, Vaccinia Venus inconclusive, VACV mCherry inh inconclusive
O=C(CSc1ccccn1)Nc1nonc1[N+](=O)[O-]	FMDV inh 32µM (no result: Vaccinia Venus, VACV mCherry inh)
COc1ccc(NC(=O)C2CCN(S(=O)(=O)c3cccc(-c4noc(C)n4)c3)CC2)cc1OC	none (no result: HCV inhibitor)
Cc1cccc(N2CCN(C(=O)c3ccc(CNc4c(N5CCC(C)CC5)c(=O)c4=O)cc3)CC2C)c1 (configuration not stated)	FMDV inh inconclusive, HCV inhibitor inconclusive, Vaccinia Venus inconclusive, HCMV inh -60.5
COc1ccc(C(=O)N(c2ccccc2)c2nccc3ccccc23)cc1OC	HCV inhibitor 1.8µM
Cc1ccc2occ(CN3CCOc4ccc(C(C)(O)COc5ccccc5)cc4C3)c(=O)c2c1 (configuration not stated)	none (no result: HCV inhibitor, HCMV inh)
COc1ccc(CNC(=O)c2nc(Cn3nc(C)c(Br)c3C)no2)cc1OC	none (no result: HCV inhibitor)
COc1ccc(OC)c(C(=O)N2CCc3c(cnc(C)c3CNS(=O)(=O)N(C)C)C2)c1	none (no result: HCV inhibitor, HCMV inh)
CCN1CC2=C(OC(N)=C(C#N)C2c2ccccc2)/C(=C\c2ccccc2)C1 (configuration not stated)	FMDV inh 22µM, HCV inhibitor inconclusive (no result: VACV mCherry inh)
Cc1cc(Nc2cccc(C(F)(F)F)c2)nc2ccc(NC(=O)c3cccc(Cl)c3)cc12	FMDV inh inconclusive, HCMV inh -104 (no result: HCV inhibitor)
Cc1cccc(NC(=O)c2oc3ccc(S(=O)(=O)N4CCC5(CC4)OCCO5)cc3c2C)c1C	FMDV inh inconclusive (no result: HCV inhibitor)
CC(=O)C1CCC2C3CCC4=CC(=O)CC[C@@]4(C)C3CC[C@]12C (some centres not stated)	FMDV inh 22.4µM (no result: HCV inhibitor, HCMV inh)
COC1C(O)C(OC2CC[C@]3(C=O)C4C(OC(C)=O)C[C@@]5(C)C(C6=CC(=O)OC6)CC[C@]5(O)C4CC[C@]3(O)C2)OC(C)C1OC(C)=O (some centres not stated)	none (no result: HCV inhibitor, HCMV inh)
CN(C)Cc1csc(NC(=O)Nc2ccccc2C(C)(C)C)n1	HCMV inh -76.0 (no result: HCV inhibitor)
CN(C)c1ccc(/C=C/c2sc3ccccc3[n+]2CCCCI)cc1	none (no result: FMDV inh, HCV inhibitor, HCMV inh)
CNC(=O)/C(=C\c1ccc2c(c1)OCO2)NC(=O)c1ccc(Br)cc1	HCMV inh -60
CC(C)NC(=O)CSc1cn(CC(=O)N2CCCCCC2)c2ccccc12	HCMV inh inconclusive (no result: HCV inhibitor)
COc1ccccc1CN(Cc1nc2ccccc2c(=O)[nH]1)C(=O)Nc1ccc(C)cc1	none (no result: FMDV inh)
Cc1nc(SCC(=O)Nc2nccs2)c(C#N)c(C)c1C	HCMV inh -69 (no result: Vaccinia Venus, VACV mCherry inh)
C[C@@H]1CN(Cc2ccc3c(c2)CN(Cc2coc4ccccc4c2=O)CCO3)C[C@H](C)O1	none (no result: HCV inhibitor, HCMV inh)
Oc1[nH]c2ccc(Br)cc2c1N=NC(=S)NCC1CCCO1 (configuration not stated)	HCV inhibitor 11.2µM, HCMV inh inconclusive
C=CCN(C(=O)CSc1nc2c(sc3ccccc32)c(=O)n1CCN(CC)CC)c1ccccc1	FMDV inh inconclusive, Vaccinia Venus inconclusive, HCMV inh -67.0
COc1ccc(-n2c(=O)c3c(c4cc(OC)ccc4n3C)n(Cc3c(F)cccc3Cl)c2=O)cc1	none (no result: HCV inhibitor)
CC(C)(C)c1ccc(CNc2cc(N3CCOCC3)ccc2[N+](=O)[O-])cc1	HCV inhibitor 10µM (no result: VACV mCherry inh)
CC(=O)Nc1ccc2nc(SCCOc3ccccc3Cl)sc2c1	HCMV inh -80.4, VACV mCherry inh inconclusive (no result: HCV inhibitor)
Cc1ccc(C)c(S(=O)(=O)NCc2ccc(C(=O)N3CCN(c4ccccc4)CC3)cc2)c1	FMDV inh inconclusive, HCV inhibitor inconclusive, Vaccinia Venus inconclusive, VACV mCherry inh inconclusive
Cc1ccc(NC(=O)COC(=O)c2ccccc2-c2nc3ccccc3s2)c(C)c1	HCMV inh -67.6 (no result: Vaccinia Venus, VACV mCherry inh)
COc1cc2c(cc1NC(=O)C1CCCO1)oc1ccccc12 (configuration not stated)	HCV inhibitor 7.9µM
COCCCNC(=O)CN1C(=O)c2cccnc2Sc2ccccc21	none (no result: HCV inhibitor)
Cc1ccc(-n2ncc(C(=O)Nc3ccc4c(c3)OCCO4)c2C2CCN(C(=O)OC(C)(C)C)CC2)cc1C	HCMV inh active (no result: HCV inhibitor)
CCN(CCCNC(=O)c1cc2cc3cc(C)ccc3nc2s1)c1cccc(C)c1	none (no result: HCV inhibitor)
Oc1cccc(Nc2c3ccccc3nc3ccccc23)c1	FMDV inh inconclusive, HCV inhibitor inconclusive, Vaccinia Venus 10µM, HCMV inh -100, VACV mCherry inh inconclusive
CN(C)NC(=S)NC1CC2CCC1C2 (configuration not stated)	HCMV inh -61.1 (no result: Vaccinia Venus, VACV mCherry inh)
CCOc1ccc(N2C(=O)C(c3nnnn3C(C)(C)C)N(Cc3ccc(OC)c(OC)c3)C2=O)cc1 (configuration not stated)	none (no result: FMDV inh, HCV inhibitor, Vaccinia Venus, VACV mCherry inh)
COc1cc(OC)c(NS(=O)(=O)c2cc(-c3cnc(C)o3)ccc2OC)cc1Cl	none (no result: HCV inhibitor)
CCN(C(=O)Cn1c(=O)n(CCCS(=O)(=O)C2CCCCC2)c(=O)c2ccccc21)c1cccc(C)c1	none (no result: HCV inhibitor)
Cc1nn(C)cc1/C=N/NC(=S)Nc1ccc(Cl)cc1Cl	none

High-throughput results from PubChem.
